Each structure is given as a SMILES string. Hit rate of the full screen: of about 340,000 compounds, about 12,000 (3.5%) were called active. About 18% were inconclusive and are not listed. Shown is part of a subset that was picked to be rich in actives. Where a call stands in place of a potency, no number is given. A number with no mark means an inactive call. Calls come from the whole dose curve; as a rule, active = well fitted inhibition curve with a large enough effect; inconclusive = small, poorly fitted or top-dose-only effect, or another doubt; inactive = no such curve, though single readings can be large or run the other way.

For 102 molecules, Potency and activity change, negative = inhibition results are on record in PubChem BioAssay AID651820 (National Center for Advancing Translational Sciences (NCATS), 2012).
Potency is the fitted concentration of half-maximal effect.

A short description of this test: qHTS Assay for Inhibitors of Hepatitis C Virus (HCV). As to conditions: Huh7.5.1 HCVcc-Cre infection, luciferase reporter, 44 h; series mostly up to 41.8 µM. A digest of the protocol:
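Luciferase read-out (15 sec integration) after a 15 min room-temperature substrate step quantifies HCVcc-Cre infection. Cells, 1,000 per well, had compound added 4 h post-plating, then virus at ~0.5 moi, and were cultured 44 h.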
Turning to `COc1ccccc1N1CC(O)=C(c2nc3ccccc3s2)C1=N`, the Potency was 11.2 µM (active).

With `C=CCn1c(SCC(=O)Nc2ccc(NC(C)=O)cc2)nc2sc(C)c(C)c2c1=O`, the Potency result is “inactive”.

On to `O=c1c(Cl)c(NC2CC2)cnn1-c1ccccc1`, for which the Potency entry is “inactive”. Still for that read-out and setting: next, `CCOC(=O)CC1COCCN1C(=O)c1cc(COc2ccc(F)c(F)c2)on1` (configuration not stated): “inactive”; `CCc1ccc(C(=O)N2CCN(S(=O)(=O)c3sc(C(=O)O)c(C)c3C(=O)O)CC2)cc1`: “inactive”. Still for that read-out and setting: next, `Cc1ccc(-c2nn(-c3ccccc3)cc2C(=O)NC2CCC(O)CC2)cc1` (configuration not stated): “inactive”. As to `CCC[C@H]1CCCC/C=C\CCCC(=O)OCCN1C(=O)OC(C)(C)C`, the Potency entry is “inactive”. As to `CCc1ccccc1NC(=O)NCCN1CCCCC1`, the Potency entry was “inactive”.

Take `COc1ccc(CCNC(=O)c2ccc3c(c2)NC(=O)C(N2CCOCC2)S3)cc1OC` (configuration not stated): the Potency result is “inactive”.

`CC(C)Oc1ccc(S(=O)(=O)N2CCOCC2)cc1NC(=O)C1CSC2(C)CCC(=O)N12` (configuration not stated): the Potency result is “inactive”. Still for that read-out and setting: with `Cc1ccc(OCCOCCOc2ccc(Br)cc2/C=N\NC(=O)c2ccncc2)cc1` the entry was “inactive”; with `CC1CCc2sc3nc(N4CCN(CCO)CC4)n4ncnc4c3c2C1` (configuration not stated), 20 µM (active); with `CCc1ccc(-n2c(SCc3cc(=O)n4cc(Br)ccc4n3)nc3[nH]ncc3c2=O)cc1`, 10 µM (active). With `CC1CCCCC12NC(=O)N(CC(=O)N1CCN(c3ccccc3)CC1)C2=O` (configuration not stated), the Potency result is “inactive”. For `CC(C)NC(=S)N1CCN(C(c2ccccc2)c2ccccc2)CC1`, the Potency result was “inactive”. The same measure, in the same setting: next, `CC1CCCCC12NC(=O)N(CC(=O)OCc1c(F)cccc1Cl)C2=O` (configuration not stated): “inactive”. Take `CC(=O)c1ccc(NC(=O)CCNS(=O)(=O)c2cc(Br)cnc2N)cc1`: the Potency entry was “inactive”. On to `CCc1nc2ccccc2c(C(=O)NCc2ccc(OC)cc2)c1C`, for which the Potency result was “inactive”. As to `Cc1ccc(C(=O)Nc2ncccc2C)cc1S(=O)(=O)N1CCOCC1`, the Potency result was “inactive”. As to `COc1ccc(-c2ccc(Nc3ccc(S(=O)(=O)N4CCCC4)cc3)nn2)cc1OC`, the Potency is 12.6 µM (active). The same measure, in the same setting: next, `COc1ccc(CNc2nc3c(c(=O)[nH]c(=O)n3C)n2Cc2ccccc2)cc1`: “inactive”; `Cc1ccc(C)c(OCC(=O)NNC(=O)C2CCC2)c1`: “inactive”; `CCOC(=O)c1cc(=O)c2ccc(OCc3ccccc3)cc2o1`: “inactive”. The same measure, in the same setting: with `Cc1ccc(S(=O)(=O)N2CCOCC2)cc1C(=O)Nc1ccccc1N1CCCC1` the entry was “inactive”. The same measure, in the same setting: next, `Cc1ccc(Br)c(NS(=O)(=O)c2cccc(C(=O)N3CCNC(=O)C3)c2)c1`: “inactive”; `O=C(NN=Cc1ccc(N2CCOCC2)cc1)c1cc2ccccc2cc1O`: “inactive”; `COc1ccc(NC(=O)/C(N=Nc2cccc(S(=O)(=O)Nc3ccc(SC(F)F)cc3)c2)=C(\C)O)cc1`: “inactive”. Regarding `COc1cc(NC(=O)C2=CC(c3ccco3)=NS(=O)(=O)N2C)cc(OC)c1OC`, the Potency entry was “inactive”. Still for that read-out and setting: with `CCCCN(C(=O)C1CCC1)c1c(N)n(Cc2ccccc2)c(=O)[nH]c1=O` the entry was “inactive”. With `Cc1cccc(Nc2nc(-c3ccccc3)cs2)n1`, the Potency result is “inactive”. In the case of `CCN1CCN(c2c(Cl)cccc2NC(=O)c2ccc(Br)o2)CC1`, the Potency result is “inactive”. `N=c1n(CCc2ccccc2)c2ccccc2n1Cc1ccccc1F`: the Potency was 12.6 µM (active). The same measure, in the same setting: next, `COC(=O)C1CCN(C(=O)NC2CC(=O)N(c3ccc4c(c3)OCCO4)C2)CC1` (configuration not stated): “inactive”; `CNC(=O)C1CC(=O)N(c2ccc(OCC(=O)Nc3ccccc3C)cc2)C1` (configuration not stated): “inactive”. Same read-out and setting: with `O=C(c1ccc2c(c1)C(=O)N(Cc1ccncc1)C2=O)N1CCN(S(=O)(=O)c2ccc(OC(F)(F)F)cc2)CC1` the entry was “inactive”. As for `Cc1ccc(S(=O)(=O)NC2CCCCCC2)cc1`, the Potency result is “inactive”. For the molecule `CCOC(=O)c1c(C)[nH]c2c1-c1ccccc1C(=O)C2=O`, the Potency was 2.51 µM (active).

Take `COC(=O)[C@]1(CC(C)C)N[C@H](c2ccc(SC3CCCCC3)cc2)[C@@H]2C(=O)N(C)C(=O)[C@@H]21`: the Potency result was “inactive”.

For the molecule `COc1ccc(CNc2nccs2)cc1`, the Potency result is “inactive”. The same measure, in the same setting: next, `C[C@]12CC[C@H](O)CC1=CCC1C2CC[C@@]2(C)C1CC[C@@H]2NC(=O)CCC(=O)O` (some centres not stated): “inactive”; `CCOC(=O)C(C)n1cnc2sc(C)c(C)c2c1=O` (configuration not stated): “inactive”. Same read-out and setting: with `OC(CN=c1sc2ccccc2n1CC(O)COc1ccccc1)COc1ccccc1` (configuration not stated) the figure was 11.2 µM (active). Still for that read-out and setting: with `O=c1ccn([C@@H]2O[C@H](CNS(=O)(=O)c3cc4ccccc4s3)[C@@H](O)[C@H]2O)c(=O)[nH]1` the entry was “inactive”; with `Cc1nn(Cc2ccccc2)c(C)c1C(=O)NCCN1C(=O)S/C(=C\c2ccc(F)cc2)C1=O`, “inactive”. For the molecule `COc1ccc(N2CCN(S(=O)(=O)c3cc4c5c(c3)C(C)C(=O)N5CCC4)CC2)cc1` (configuration not stated), the activity change, negative = inhibition was 0.733% [at 8.37 µM].

Take `Cc1cccc(-n2ncc(C#N)c2-n2cccc2)c1`: the Potency result is “inactive”. Same read-out and setting: next, `CSCc1cc(N(C)C)nc(SCc2ccc(Cl)cc2Cl)n1`: 8.91 µM (active).

With `COC(=O)[C@]1(C)N[C@H](CN(C)C(=O)c2ccc(C(C)(C)C)cc2)[C@@H]2C(=O)N(C)C(=O)[C@@H]21`, the activity change, negative = inhibition was -14.2% [at 8.37 µM]. For `Cc1nc(C)c(-c2csc(NCCc3ccccc3)n2)s1`, the Potency was 2.82 µM (active). Turning to `Cc1onc(NC(=O)c2ccc([N+](=O)[O-])o2)c1Br`, the Potency entry is “inactive”. Take `CC1CCCCC1NC(=O)NC(=O)COC(=O)C1=NN(c2ccccc2)C(=O)CC1` (configuration not stated): the Potency entry is “inactive”. Still for that read-out and setting: with `Cc1ccc(Nc2c(O)nc[nH]c2=O)cc1C` the entry was “inactive”.

As to `Fc1ccc2cnc(-c3ccccc3)cc2c1`, the Potency entry is “inactive”. On to `O=C(Nc1cc2c3c(c1)CC(=O)N3CCC2)c1ccccc1F`, for which the Potency entry is “inactive”. The same measure, in the same setting: with `COc1ccc(C2C3=C(CCCC3=O)N(CC(=O)O)C3=C2C(=O)CCC3)cc1` the entry was “inactive”; with `CC1(C)CC[C@@]2(C(=O)O)C(C1)C1=CCC3[C@@]4(C)CC[C@H](O)C(C)(C)C4CC[C@@]3(C)[C@]1(C)C[C@H]2O` (some centres not stated), “inactive”; with `CCCCNc1nc2c(c(=O)n(C)c(=O)n2C)n1Cc1cccc(OC)c1`, 6.31 µM (active). Consider `O=C(COc1ccc(Br)cc1F)NCC1(N2CCCCC2)CCCCC1`, for which the Potency result was “inactive”. Turning to `COc1cc(OC)c(C(=O)NNC(=O)c2ccc(NS(=O)(=O)c3cccs3)cc2)cc1OC`, the Potency entry is “inactive”. On the same count and under the same terms, next, `COc1cccc(CC2(CO)CCCN(Cc3ccc(OC(F)F)cc3)C2)c1` (configuration not stated): “inactive”; `CN(C)c1nc(N)nc(CSc2ccccn2)n1`: “inactive”. Still for that read-out and setting: next, `Cc1ccc(OCC(O)CN2CCN(CC(O)COc3ccc(C)cc3Cl)CC2)c(Cl)c1` (configuration not stated): 25.1 µM (active).

With `COc1ccccc1Oc1nc(-c2cccnc2)nc2ccccc12`, the Potency result was “inactive”. Turning to `c1ccc(-c2nc(NCc3ccco3)c3ccccc3n2)cc1`, the Potency was 10 µM (active).

On to `Cc1ccc(C(CC(=O)O)Nc2nc(N3CCCCC3)nc(N3CCCCC3)n2)cc1` (configuration not stated), for which the Potency result is “inactive”. The same measure, in the same setting: with `COc1cccc(NC(=O)C(=O)c2cn(CC(=O)N3CCOCC3)c3ccccc23)c1` the figure was 11.2 µM (active); with `COc1ccc(CCNc2nc(C)cc(C)n2)cc1OC`, “inactive”; with `CCOc1ncccc1C(=O)OCC(=O)Nc1cccc(S(=O)(=O)N2CCCCCC2)c1`, “inactive”. The same measure, in the same setting: next, `CCOC(=O)c1c(NC(=O)CSc2nnc(CN3CCOCC3)n2C)sc2c1CCCC2`: 22.4 µM (active); `Cc1nn(C)c(Oc2ccc(Cl)cc2)c1C=O`: “inactive”; `O=C(c1cc(-c2ccc(F)cc2)on1)N1CCN(c2ccc(F)cc2)CC1`: “inactive”. Same read-out and setting: with `CS(=O)(=O)c1ccc(C(=O)OCC(=O)NNC(=O)COc2ccc(Cl)cc2)cc1` the entry was “inactive”; with `CCN1CCN(c2nc(Nc3cc(OC)ccc3OC)nc(Nc3cc(OC)ccc3OC)n2)CC1`, “inactive”. Take `Cn1nc(C(F)(F)F)c(C(=O)Nc2cccc(C(F)(F)F)c2)c1SCc1ccc(Cl)cc1`: the Potency is 10 µM (active). Consider `CC(=O)Nc1cccc(-c2cnc3ccccc3n2)c1`, for which the Potency entry is “inactive”. `Cc1ccc(C)c(NC(=S)NNC(=S)Nc2ccc(C(C)C)cc2)c1`: the Potency was 5.62 µM (active). In the case of `COc1ccc(-c2nc(N)ncc2-c2ccc(Cl)cc2)c(O)c1`, the Potency entry was “inactive”. In the case of `O=C(Cc1ccccc1)NC(=S)Nc1ccc(N2CCCCC2)cc1`, the Potency result was “inactive”.

Consider `Cn1c(CCN2CCCC2)nc2cc(NS(=O)(=O)c3ccccc3)ccc21`, for which the Potency entry was “inactive”.

Take `CN(C)C1=NC[C@H](Cc2ccccc2)N1CCc1ccc(F)cc1`: the Potency result was “inactive”. With `O=[N+]([O-])c1ccc(N2CCOCC2)cc1`, the Potency result was “inactive”.

As to `COc1ccc(-c2cc(C(=O)Nc3ccccc3O)c3ccccc3n2)cc1`, the Potency entry is “inactive”. As to `CCCc1cc(=O)[nH]c2nnc(SCC(=O)Nc3nnc(SCC)s3)n12`, the Potency result is “inactive”. Regarding `CCc1cc2c(NC3CCCC3)ncnc2s1`, the Potency is 10 µM (active). Same read-out and setting: next, `O=S(=O)(c1ccccc1)N1CCC(c2ccccc2)CC1`: “inactive”; `COc1ccc(Nc2nc(-c3cccnc3)nc3ccccc23)cn1`: 7.94 µM (active); `CC(OC(=O)c1ccccc1NCCO)C(=O)Nc1ccnn1C(C)C` (configuration not stated): “inactive”. On the same count and under the same terms, next, `O=C(NCc1ccc(Cl)cc1)C(=O)NCC1CCCN1S(=O)(=O)c1cccs1` (configuration not stated): “inactive”; `O=C(COC(=O)Cc1ccc([N+](=O)[O-])cc1)NC1CCCCCC1`: “inactive”; `O=C(CSc1nc(Nc2ccccc2)nc(N2CCOCC2)n1)Nc1cc(Cl)ccc1O`: 10 µM (active). For the molecule `Cc1ccc(NC(=O)C(C)OC(=O)C2CC3CCCC(C2)C3=O)cc1S(=O)(=O)N1CCOCC1` (configuration not stated), the Potency entry was “inactive”.

For `COc1cccc(N2CCN(C(=O)C3CCCN(S(=O)(=O)c4cnc[nH]4)C3)CC2)c1` (configuration not stated), the Potency entry was “inactive”. As to `CC(C)(C)OC(=O)NNc1c2ccccc2nc2ccccc12`, the Potency is 2.82 µM (active). Still for that read-out and setting: with `COc1cc(CNC2CCCC2)c(Br)cc1OCc1ccccc1` the figure was 5.62 µM (active); with `S=c1nc2ccccc2c2nc(-c3cccnc3)[nH]n12`, “inactive”. For the molecule `O=C(COC(=O)c1c(Cl)cccc1Cl)Nc1cccc(S(=O)(=O)NC2=NCCCCC2)c1`, the Potency result was “inactive”. With `CCCCOc1ccc(C(=O)NCC(=O)OCC(=O)c2c(N)n(C)c(=O)n(C)c2=O)cc1`, the Potency result was “inactive”. Turning to `Cc1ccccc1NC(=O)NNC(=O)OC(C)(C)C`, the Potency result was “inactive”. Consider `CNS(=O)(=O)c1cccc(C(=O)NC2CCCc3ccccc32)c1` (configuration not stated), for which the Potency entry was “inactive”. Still for that read-out and setting: next, `Cc1cc2nc3n(c2cc1C)CC1CC(C(=O)NCCC(C)C)N(C)C31` (configuration not stated): “inactive”. Turning to `O=C(Nc1ccccc1)N1CCC(C(=O)N2CCN(Cc3ccccc3)CC2)CC1`, the Potency entry was “inactive”.

For the molecule `CC(=O)N1CCc2ccc(N)cc21`, the Potency result was “inactive”.
